Neddylation inh – inhibitors of cullin neddylation, primary screen, biochemical, TR-FRET, uHTS, NAE and Ubc12. calls only at 25 µM. 360,000 tested, 0.58% active. AID 651699, 2012. NEDD8-conjugating enzyme Ubc12 (Homo sapiens) + NEDD8-activating enzyme E1 regulatory …; in the data active = inhibition above about 36%
KLK7 zymogen act – proKLK7 zymogen activators, primary screen, biochemical, fluorescence intensity; purified proKLK7, EDANS-DABCYL substrate fluorescence; 100% is mature enzyme control, 0% vehicle; activation, % at 7 µM; 370,000 tested, 0.9% active; AID 652039, 2013;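 active = activation above the mean of all tested compounds plus 3 SD, computed per campaign excluding outliers beyond control limits, cut at about 13% in these data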
MBD2 DNA inh – inhibitors of MBD2 binding to methylated DNA, primary screen, biochemical, TR-FRET, DNA-binding domain, human; MBD2 binding to methylated oligonucleotide; inhibition, % at 4.4 µM; 370,000 tested, 0.31% active; in the data active = inhibition above about 13%
UHRF1 MBD2 ctr – UHRF1 methylated DNA binding inhibitors, primary screen, counter-screen for MBD2 inhibitor project, biochemical, TR-FRET, human UHRF1, single concentration. AID 687016, 2013. inhibition, % at 4.4 µM. 370,000 tested, 0.75% active. E3 ubiquitin-protein ligase UHRF1 (Homo sapiens), Q96T88. UHRF1 binding to methylated oligo; in the data active = inhibition above about 21%;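 also: UHRF1 SRA domain binding a hemimethylated CpG hairpin DNA probe; 0% = median of test compound wells and 100% = reference inhibitor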
Target sequence (Q96T88 whole entry, looked up, the tested form may be a part): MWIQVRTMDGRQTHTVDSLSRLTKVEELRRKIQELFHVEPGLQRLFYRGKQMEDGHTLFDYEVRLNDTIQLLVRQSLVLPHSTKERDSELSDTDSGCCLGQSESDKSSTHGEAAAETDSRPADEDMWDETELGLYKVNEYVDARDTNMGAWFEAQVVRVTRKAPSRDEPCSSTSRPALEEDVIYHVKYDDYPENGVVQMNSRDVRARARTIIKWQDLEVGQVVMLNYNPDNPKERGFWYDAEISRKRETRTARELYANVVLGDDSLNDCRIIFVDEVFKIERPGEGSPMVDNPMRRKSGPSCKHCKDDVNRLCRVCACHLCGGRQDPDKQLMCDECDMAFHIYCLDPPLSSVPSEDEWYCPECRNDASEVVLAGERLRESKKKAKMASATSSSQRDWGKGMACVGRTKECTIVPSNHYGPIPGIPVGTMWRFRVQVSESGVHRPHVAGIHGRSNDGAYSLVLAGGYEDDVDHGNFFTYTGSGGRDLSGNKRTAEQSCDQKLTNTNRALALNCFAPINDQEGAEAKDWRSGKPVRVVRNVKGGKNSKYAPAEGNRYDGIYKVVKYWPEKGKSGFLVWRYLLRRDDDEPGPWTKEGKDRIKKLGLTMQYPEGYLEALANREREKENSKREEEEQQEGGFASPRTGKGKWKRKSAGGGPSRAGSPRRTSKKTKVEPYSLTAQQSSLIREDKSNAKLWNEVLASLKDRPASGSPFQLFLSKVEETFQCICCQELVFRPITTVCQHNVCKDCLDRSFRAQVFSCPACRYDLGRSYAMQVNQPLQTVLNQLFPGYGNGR
Rin1-Abl PPI inh – inhibitors of Rin1-Abl protein binding, primary screen, biochemical, TR-FRET | inhibition, % at 7.35 µM | 360,000 tested, 0.4% active | AID 588664, 2011 | Tyrosine-protein kinase ABL1 (Homo sapiens) + Ras and Rab interactor 1 (Homo sapiens), …; in the data active = inhibition above about 5%, passing the limit was not always enough
LEDGF integ inh – blockers of LEDGF/p75-dependent integrase strand transfer – biochemical, TR-FRET, high throughput, primary screen | inhibition, % at 3.7 µM | 370,000 tested, 0.64% active | TR-FRET IN-LEDGF/p75 DNA integration, Eu/Cy5;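 active = inhibition above the screen-wide mean plus 3 SD, cut at about 13% in these data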;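 also: signal is the Cy5 over europium emission ratio at 671 and 618 nm; 0% = plate median of compound wells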
Neddyl inh conf – blockade of NEDD8 conjugation to cullin – biochemical, TR-FRET, single concentration, confirmation | TR-FRET cullin neddylation biochemical assay | shares compounds with Neddylation inh | calls only at 25 µM | 1,800 tested, 13% active | AID 652217, 2013; in the data active = inhibition above about 40%;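 also: neddylation substrate is the cullin 1 ring ligase complex with SKP2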
KLK7 act conf – proKLK7 zymogen activators, confirmation, biochemical, fluorescence intensity, triplicate | shares compounds with KLK7 zymogen act | purified proKLK7, EDANS-DABCYL substrate fluorescence; scaled: vehicle 0, mature enzyme 100 | activation, % at 7 µM | 3,200 tested, 68% active | AID 686949, 2013;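 active = activation, as change over the incubation, above the mean of all tested compounds plus 3 SD, cut at about 13% in these data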
EDANS-DABCYL int – EDANS-DABCYL substrate optical interference, artefact control for kallikrein-7 zymogen activator project, biochemical, fluorescence intensity, high throughput; activation, % at 7 µM; shares compounds with KLK7 zymogen act; no enzyme, 4 h; solvent 0%, active enzyme control 100%; 3,200 tested, 80% active;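 active = activation above the all-compound mean plus 3 SD, ignoring values outside control-based bounds, cut at about 4.8% in these data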;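 also: value is the 4 h activation minus the activation read at time zero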
EDANS interf – EDANS fluorescence interference in dose response, no enzyme | EDANS-DABCYL peptide fluorescence interference | 250 tested, 20% active | AID 720493 | EC50, µM | shares compounds with KLK7 zymogen act;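 active = compounds that raise the fluorescence signal in this interference counterscreen, with EC50 at or below 10 µM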;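 also: intact quenched peptide substrate alone read at 355 nm excitation and 520 nm emission; signal is fluorescence gain from T0 to T4 after four hours at room temperature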
Active calls of the source: *; i = inactive; x = no result given; + = active, no number. Hits are enriched below; roughly 3.1% of the tested compounds scored in any of these assays.

SMILES	Neddylation inh	KLK7 zymogen act	MBD2 DNA inh	UHRF1 MBD2 ctr	Rin1-Abl PPI inh	LEDGF integ inh	KLK7 act conf	EDANS-DABCYL int	others
CCc1c(C)c2cc(Cl)c(O)c(CN3CCCCC3)c2oc1=O	i	51.1*	-6.1	-4.4	-6.0	-0.6	69.0*	71.6*
CCCc1cc(=O)oc2cc(C)cc(OCC(=O)N3CCC(C(N)=O)CC3)c12	x	16.9*	-0.9	1.9	-1.9	2.6	4.3	10.5*
Cc1coc2c1c(C)cc1oc(=O)c(CC(=O)NCCC(=O)O)c(C)c12	x	30.2*	-2.7	-0.6	-4.3	-3.1	63.5*	74.8*
CC(C)C(=O)Nc1ccc(C(=O)Nc2ccc(Br)cc2F)cc1	i	0.5	1.4	-2.9	4.0	0.8	x	x
CCOc1ccc(NC(=O)CN(C)C(=O)c2cc([N+](=O)[O-])ccc2N2CCOCC2)cc1OCC	i	0.3	-1.9	-2.4	-1.2	-1.6	x	x
CC1CCCN(S(=O)(=O)c2ccc3c(c2)OCCO3)C1 (stereo not drawn)	i	0.7	3.6	0.4	-4.4	-3.6	x	x
COc1ccc(C2c3ccsc3CCN2C(C)=O)cc1 (stereo not drawn)	i	-0.2	-1.8	-0.1	-4.9	-0.2	x	x
Cc1ccc(Nc2ccc(C(=O)NCCc3ccccc3)cn2)cc1	+	-0.5	-2.3	-0.8	-1.1	-2.2	x	x	Neddyl inh conf=i
Cc1oc2ccc(O)cc2c1C(=O)c1ccc([N+](=O)[O-])cc1	i	-0.2	-1.9	1.8	-4.6	1.5	x	x
CCOc1ccc(-c2cc(C(=O)N/N=C/c3cccnc3)c3ccccc3n2)cc1	+	-13.2	-3.1	-0.5	0.1	-4.9	x	x
CNc1ccc(Cl)cc1C(N)=O	x	16.6*	-8.5	-3.2	-2.4	-1.6	10.8	20.0*
Cc1ccccc1NC(=O)c1cc(-c2ccco2)nc2ccccc12	i	-178.4	-1.8	1.6	0.9	0.7	x	x
Cc1ccc(C(=O)Oc2ccc3ccc(=O)oc3c2)cc1	x	40.6*	-0.8	-1.7	-1.9	0.5	110.8*	107.4*
O=C(Nc1cc(Cl)ccc1Cl)c1ccc(OC(=O)c2ccco2)cc1	i	0.2	6.4	0.9	-2.3	1.6	x	x
CCCCn1c(=NC(=O)c2cccnc2)c(C#N)cc2c(=O)n3cccc(C)c3nc21	x	0.8	1.4	-5.7	-5.0	0.7	x	x
COc1ccc(S(=O)(=O)NNC(=O)Nc2ccc(F)cc2F)c(OC)c1	i	0.4	-0.2	-1.2	2.3	-0.8	x	x
COc1ccc(Cn2ccc3ccc(-c4ccc5ccn(C(=O)C6CCC6)c5c4)cc32)cc1	x	-4.1	-6.5	-2.1	x	7.1	x	x
CCN(CC)CCN(C(=O)c1cc2c(ccc3ccccc32)oc1=O)c1nc2cc3c(cc2s1)OCCO3	+	45.6*	-2.3	-1.6	-0.2	-4.2	61.4*	65.2*	Neddyl inh conf=i
CC1CCN(C(=O)CN(c2ccc3c(c2)OCO3)S(C)(=O)=O)CC1	i	0.6	3.1	11.6	-1.3	5.7	x	x
CCN1CCCC1Cn1cnc2c([nH]c3ccc(OC)cc32)c1=O (stereo not drawn)	x	23.8*	-4.4	1.3	-1.6	-0.7	9.4	10.3*
CCOc1ccc(-c2cc(C(=O)N3CCN(C)CC3)c3ccccc3n2)cc1	x	30.7*	6.1	-1.4	-3.5	3.6	49.0*	33.3*	EDANS interf=>69.5
CCC/C(=N\NC(=O)c1cccc(C)c1)c1ccccc1	i	-0.1	0.1	33.0*	-0.7	4.5	x	x
CC(=O)N(C)c1ccc(NC(=O)Nc2ccc(C)c(C)c2)cc1	i	0.1	5.7	3.6	0.7	1.3	x	x
O=C(Nc1ccc(F)cc1)Nc1sccc1-c1nc2ccccc2s1	i	31.9*	-2.1	-7.7	-1.1	-0.3	-184.1	-286.9
NC(=O)c1cc2ccc(O)cc2oc1=NCc1ccccc1	x	68.7*	-6.5	-1.6	-3.9	-0.8	117.2*	125.4*
SMILES	Neddylation inh	KLK7 zymogen act	MBD2 DNA inh	UHRF1 MBD2 ctr	Rin1-Abl PPI inh	LEDGF integ inh	KLK7 act conf	EDANS-DABCYL int	others
CCNC(=O)/C(C#N)=C/c1c(N2CCN(c3ccccc3)CC2)nc2ccccn2c1=O	+	14.0*	-2.1	-3.4	0.0	-5.9	18.5*	15.8*	Neddyl inh conf=+;EDANS interf=i
CCCc1c(C(=O)N/N=C/c2ccc3c(c2)OCO3)nnn1-c1nonc1N	+	0.1	3.3	-0.2	-2.0	-4.9	x	x	Neddyl inh conf=i
N=c1c(C(=O)NCc2ccco2)cc2c(=O)n3ccccc3nc2n1Cc1ccc(Cl)cc1	+	4.1	-4.7	0.1	-5.1	8.3	x	x	Neddyl inh conf=i
O=C(NCc1ccco1)Nc1ccc2nsnc2c1	+	27.0*	-3.6	-5.1	-1.6	5.4	26.2*	29.0*
COc1c2c(cc3oc(C)cc(=O)c13)OC(C(C)(C)OC1OC(CO)C(O)C(O)C1O)C2 (stereo not drawn)	i	0.0	-2.0	-1.4	5.6	-0.5	x	x
COc1ccc(CC(=O)NC2CCS(=O)(=O)C2)cc1 (stereo not drawn)	i	-0.5	1.9	2.1	-0.1	-1.4	x	x
Cc1nc2ccc(C(=O)O)cc2c2c1CC(C)S2 (stereo not drawn)	i	4.1	-4.3	8.2	-1.6	2.0	x	x
NC(=O)c1cc2ccc(O)cc2oc1=Nc1ccccc1	+	39.9*	-0.3	-3.1	2.3	0.3	9.5	7.9*	Neddyl inh conf=i
N#Cc1c(-c2cccc(Br)c2)cc(-c2ccco2)[nH]c1=O	x	-30.1	2.1	0.1	-0.2	0.4	x	x
Cc1cc(C)n(C(C)CNS(=O)(=O)c2ccccc2)n1 (stereo not drawn)	i	0.1	4.3	1.7	2.2	-1.7	x	x
O=C(Nc1ccccc1F)c1coc(=O)c(Br)c1	x	-4.3	1.3	1.7	4.5	1.8	x	x
COc1cc(/C=C/[N+](=O)[O-])ccc1OC(=O)/C=C/c1ccc(F)cc1	i	-0.4	-0.8	-0.9	-1.5	4.3	x	x

From PubChem
